This is an account of results in the supplement of paper PMC11402862.

For the assay, the target named is FXR LBD (GAL4 fusion) (UniProt Q96RI1). The experiment in a line: luciferase reporter transactivation, fold of solvent control; higher = stronger receptor activation. The note with it: HEK293T, exposure time: 24 h. The protocol:
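HEK293T cells were transiently transfected with a GAL4-DBD fused to the ligand-binding domain of a human nuclear receptor (PPARα, PPARγ, PPARδ, FXR, LXRα, PXR, RARα or CAR), the GAL4-(UAS)5-TK firefly luciferase reporter and a Renilla luciferase normalisation plasmid. Cells were exposed to compound for 24 h in 0.5% DMSO. Firefly/Renilla luciferase was expressed as fold of the solvent control (=1). Values are the mean of 2-3 biological replicates; receptor agonists were used as positive controls.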
On the technique in general: A reporter such as luciferase makes a cellular process visible.

FXR LBD (GAL4 fusion), sequence (Q96RI1 whole entry, looked up, the tested form may be a part): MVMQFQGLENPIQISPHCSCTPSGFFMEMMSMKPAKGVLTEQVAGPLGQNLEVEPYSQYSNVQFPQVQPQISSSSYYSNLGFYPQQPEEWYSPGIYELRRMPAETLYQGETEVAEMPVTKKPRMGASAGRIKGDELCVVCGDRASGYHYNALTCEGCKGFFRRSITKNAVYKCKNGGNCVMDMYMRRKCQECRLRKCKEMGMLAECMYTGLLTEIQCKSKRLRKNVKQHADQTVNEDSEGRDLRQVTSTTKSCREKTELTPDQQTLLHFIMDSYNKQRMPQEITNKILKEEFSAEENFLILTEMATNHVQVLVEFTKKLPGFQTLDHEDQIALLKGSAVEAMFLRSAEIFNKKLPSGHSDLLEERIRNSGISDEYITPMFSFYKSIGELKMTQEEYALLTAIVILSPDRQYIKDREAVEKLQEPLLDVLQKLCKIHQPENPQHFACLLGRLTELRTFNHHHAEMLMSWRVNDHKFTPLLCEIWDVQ

Turning to `O=S(=O)(O)CCC(F)(F)C(F)(F)C(F)(F)C(F)(F)C(F)(F)C(F)(F)F` [6:2 fluorotelomer sulfonic acid], the luciferase reporter transactivation is, setting by setting: (concentration: 1 µM) 1.09; (concentration: 5 µM) 0.835; (concentration: 10 µM) 1.32; (concentration: 25 µM) 1.37; (concentration: 50 µM) 1.75; (concentration: 100 µM) 2.38.
Regarding `O=S(=O)(O)CCC(F)(F)C(F)(F)C(F)(F)C(F)(F)C(F)(F)C(F)(F)C(F)(F)C(F)(F)F` [8:2 fluorotelomer sulfonic acid], the luciferase reporter transactivation is 0.842 (concentration: 1 µM); 1.12 (concentration: 5 µM); 1.16 (concentration: 10 µM); 1.21 (concentration: 25 µM); 1.53 (concentration: 50 µM); 4.17 (concentration: 100 µM). The luciferase reporter transactivation (concentration: 250 µM) was 3.41 and the luciferase reporter transactivation (concentration: 500 µM) stood at 2.14.
As to `OCCC(F)(F)C(F)(F)C(F)(F)C(F)(F)C(F)(F)C(F)(F)F` [6:2 fluorotelomer alcohol], the luciferase reporter transactivation reads like this: (concentration: 1 µM) 0.815; (concentration: 5 µM) 0.885; (concentration: 10 µM) 0.96; (concentration: 25 µM) 0.834; (concentration: 50 µM) 0.847; (concentration: 100 µM) 0.833. In addition, the luciferase reporter transactivation reads like this: (concentration: 250 µM) 0.628; (concentration: 500 µM) 0.416.
As to `O=C(O)C(F)(F)C(F)(F)C(F)(F)C(F)(F)F` [perfluoropentanoic acid], the luciferase reporter transactivation turned out to be 0.969 (concentration: 1 µM); 1.05 (concentration: 5 µM); 1.05 (concentration: 10 µM); 1.12 (concentration: 25 µM); 1.18 (concentration: 50 µM); 1.11 (concentration: 100 µM). Also, the luciferase reporter transactivation was found to be 1.18 (concentration: 250 µM) and 2.08 (concentration: 500 µM).
In turn, `CC(C)c1onc(-c2c(Cl)cccc2Cl)c1COc1ccc(/C=C/c2cccc(C(=O)O)c2)c(Cl)c1` gave a luciferase reporter transactivation (concentration: 10 µM) of 50.2.
